A number with no mark means an inactive call. Records with an inconclusive call do not appear. Activity calls are given as the source filed them. Unless noted, calls follow the shape of the dose curve; as a rule, active = well fitted curve in either direction with a large enough effect (not every such curve was filed as active); inconclusive = small, poorly fitted or top-dose-only effect, or another doubt; inactive = flat fitted curve, though single readings scatter.
Experiments:
[1] = molecular target: Lysosomal acid glucosylceramidase (Homo sapiens) (UniProt P04062); assay: Glucocerebrosidase-p2 (AID 348; in the data active = potency below about 10 µM; also: potency is read from the fitted curve at half-maximal effect); conditions: purified GBA, blue fluorogenic substrate, 40 min
Sequence of Lysosomal acid glucosylceramidase (Homo sapiens) (P04062 whole entry, looked up): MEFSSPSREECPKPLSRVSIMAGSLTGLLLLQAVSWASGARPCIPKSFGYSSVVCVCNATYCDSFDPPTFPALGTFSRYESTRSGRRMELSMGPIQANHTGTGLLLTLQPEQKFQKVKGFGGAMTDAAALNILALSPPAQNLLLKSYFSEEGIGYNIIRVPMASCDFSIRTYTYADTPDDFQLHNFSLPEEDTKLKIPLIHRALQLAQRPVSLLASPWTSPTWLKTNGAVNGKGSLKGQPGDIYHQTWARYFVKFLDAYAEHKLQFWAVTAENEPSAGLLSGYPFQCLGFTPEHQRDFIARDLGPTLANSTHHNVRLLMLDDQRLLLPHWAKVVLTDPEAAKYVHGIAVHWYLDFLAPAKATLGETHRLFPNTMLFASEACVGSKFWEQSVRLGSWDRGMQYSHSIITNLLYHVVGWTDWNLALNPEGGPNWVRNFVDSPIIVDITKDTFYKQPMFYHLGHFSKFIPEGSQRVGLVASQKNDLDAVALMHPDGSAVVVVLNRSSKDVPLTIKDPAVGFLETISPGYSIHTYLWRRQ
Summary of the method: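 Compounds titrated from 0.6 nM upwards against 0.2 nM enzyme in pH 5.9 citric acid/KH2PO4, taurocholate, tween-20; blue fluorogenic substrate 80 uM, 40 min room temperature, stopped and read Ex 365/Em 440 for AC50.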

[2] = AP1 Signaling Pathway (AID 357); conditions: ME-180 AP-1-bla reporter, EGF-induced, beta-lactamase ratio, 5 h; at 7.69 µM (top of the series) unless noted;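 also: ME-180 reporter cells stimulated with EGF at its EC50 level; % is scaled to controls: 0 for no effect and ±100 for the full control effect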
Summary of the method: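 In this screen, ME-180 cells in Opti-MEM with 0.5% dialyzed FBS received EC50 EGF and compound titrations for 5 h. AP-1 reporter beta-lactamase was detected via CCF4 ratio, giving AC50 for positive and negative modulators.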

[3] = NFAT Signaling Pathway (AID 444); conditions: Jurkat NFAT-bla M1, carbachol, beta-lactamase ratio, 5 h; at 7.69 µM (top of the series) unless noted;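 also: carbachol stimulus at about its EC50 of 1 µM final; % is scaled to controls: 0 for no effect and ±100 for the full control effect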
Summary of the method: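 Jurkat cells with NFAT-driven β-lactamase reporter and co-expressed M1 receptor, stimulated with carbachol (final 1 uM, ~EC50), compound titration, 5 h at 37 °C. CCF4 loaded 1 h at RT; 460/530 nm ratio gave %activity and AC50.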

[4] = Stat Signaling Pathway (AID 446); conditions: ME-180 SIE beta-lactamase reporter, IL-6 stimulated, 5 h; at 7.69 µM (top of the series) unless noted;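 also: ME-180 cervical cancer cells given 40 pM IL-6 alongside compound; SIE-controlled beta-lactamase reporter measured as 460/530 nm FRET emission ratio; % is scaled to controls: 0 for no effect and ±100 for the full control effect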
Summary of the method: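 ME-180 SIE-bla cells; overnight plating; cpd + IL-6 40 pM, 5 h, 37 C; LiveBLAzer 2.5 h RT; 460/530 nm emission ratio. Normalized to 300 pM IL-6 and 125 nM JAK inhibitor controls.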

[5] = molecular target: Glucocorticoid receptor (Homo sapiens) (UniProt P04150); assay: GR-GFP Redistribution (AID 450;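 active = compounds whose dose series gives a full or clear partial fitted curve of increased nuclear translocation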; also: potency is read from the fitted curve at half-maximal effect); conditions: U2OS GR-GFP nuclear translocation, laser cytometry, 2 h
Sequence of Glucocorticoid receptor (Homo sapiens) (P04150 whole entry, looked up, the tested form may be a part): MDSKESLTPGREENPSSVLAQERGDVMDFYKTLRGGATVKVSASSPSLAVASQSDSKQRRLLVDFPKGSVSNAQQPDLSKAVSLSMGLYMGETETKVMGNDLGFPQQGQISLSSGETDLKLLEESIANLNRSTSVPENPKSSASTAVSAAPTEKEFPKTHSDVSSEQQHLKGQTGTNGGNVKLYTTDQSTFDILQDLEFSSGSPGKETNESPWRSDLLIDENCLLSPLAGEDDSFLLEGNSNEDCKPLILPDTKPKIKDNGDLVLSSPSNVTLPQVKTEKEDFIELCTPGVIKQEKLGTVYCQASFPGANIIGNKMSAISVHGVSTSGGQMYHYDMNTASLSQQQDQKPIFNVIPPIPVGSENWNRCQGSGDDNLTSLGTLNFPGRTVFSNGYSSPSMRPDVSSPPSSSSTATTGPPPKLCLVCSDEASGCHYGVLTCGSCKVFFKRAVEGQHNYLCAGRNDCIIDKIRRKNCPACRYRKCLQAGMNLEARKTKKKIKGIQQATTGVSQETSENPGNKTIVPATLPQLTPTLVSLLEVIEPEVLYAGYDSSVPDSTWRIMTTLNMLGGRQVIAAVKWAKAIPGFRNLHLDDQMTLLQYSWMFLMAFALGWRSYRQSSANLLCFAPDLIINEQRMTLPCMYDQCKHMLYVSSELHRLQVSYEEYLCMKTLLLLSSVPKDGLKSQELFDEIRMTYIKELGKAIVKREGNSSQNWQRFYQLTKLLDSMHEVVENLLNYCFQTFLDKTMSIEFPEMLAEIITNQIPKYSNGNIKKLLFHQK

[6] = molecular target: Glucocorticoid receptor (Homo sapiens) (UniProt P04150); assay: GR-EFC Redistribution (AID 451; calls by dose curve; also: potency is read from the fitted curve at half-maximal effect); conditions: CHO-K1 GR-EFC translocation, beta-gal luminescence, 2 h
Summary of the method: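 CHO-K1 cells expressing nuclear EA and GR-ED fragments of b-gal; compounds titrated up to 46 uM final, 2 h at 37 C. GR nuclear translocation read as complemented b-gal luminescence after 1 h RT detection.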

[7] = molecular target: Mitogen-activated protein kinase 10 (Mus musculus) (UniProt Q61831); assay: JNK3 AlphaScreen Assay (AID 530); conditions: JNK3 lysate, c-Jun phosphorylation; series mostly up to 11.4 µM;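 also: kinase came from lysate of stimulated human HepG2 cells; signal reports phosphorylation of biotinylated GST-cJun 1-79 at Ser73 with 10 µM ATP; % is scaled to controls: 0 for no effect and ±100 for the full control effect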
Summary of the method: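 Pre-activated (IL-1β/TNFα) JNK3 in HepG2 lysates phosphorylates biotin-GST-cJun(1-79), 10 uM ATP; anti-phospho-cJun(Ser73) AlphaScreen read at room temperature, pH 7.6 Tris buffer. Compounds pre-incubated 15 min as titrations.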

[8] = molecular target: 3',5'-cyclic-AMP phosphodiesterase 4B (Homo sapiens) (UniProt Q07343); assay: qHTS Assay for Inhibitors of PDE-IV (AID 607; active = well fitted activation curve with a large enough effect in the main read-out, with a control signal flat, not every such curve was filed as active; also: % of control where 0% means no effect); conditions: HEK293 ACTOne CNG channel cells, membrane potential fluorescence; series mostly up to 22.9 µM
Sequence of 3',5'-cyclic-AMP phosphodiesterase 4B (Homo sapiens) (Q07343 whole entry, looked up): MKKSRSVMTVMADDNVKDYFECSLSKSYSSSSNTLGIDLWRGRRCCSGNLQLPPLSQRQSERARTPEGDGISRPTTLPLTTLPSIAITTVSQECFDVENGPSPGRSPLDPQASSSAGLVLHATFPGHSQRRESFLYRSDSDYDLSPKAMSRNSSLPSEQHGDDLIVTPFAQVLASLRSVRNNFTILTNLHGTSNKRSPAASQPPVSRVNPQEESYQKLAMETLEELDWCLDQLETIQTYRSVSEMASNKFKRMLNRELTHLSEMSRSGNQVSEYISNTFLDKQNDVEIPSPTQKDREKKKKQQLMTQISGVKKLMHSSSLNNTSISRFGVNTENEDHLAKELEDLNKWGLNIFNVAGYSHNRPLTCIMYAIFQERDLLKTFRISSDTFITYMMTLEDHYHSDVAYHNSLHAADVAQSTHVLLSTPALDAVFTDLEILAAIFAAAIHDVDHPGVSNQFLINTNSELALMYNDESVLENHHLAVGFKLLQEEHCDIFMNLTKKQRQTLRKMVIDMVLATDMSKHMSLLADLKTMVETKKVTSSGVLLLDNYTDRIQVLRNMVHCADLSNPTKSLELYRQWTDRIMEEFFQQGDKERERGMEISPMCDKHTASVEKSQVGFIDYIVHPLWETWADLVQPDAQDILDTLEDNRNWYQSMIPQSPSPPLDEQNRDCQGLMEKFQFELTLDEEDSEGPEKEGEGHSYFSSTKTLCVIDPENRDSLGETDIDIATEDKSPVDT
Summary of the method: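 ACTOne HEK293 cells carry a modified cAMP-gated CNG channel and express endogenous PDE4; plated 1000 cells/well, compounds up to 22.9 uM final. Membrane-potential dye fluorescence (ex 535/em 590) was read; parental cells received 10 uM forskolin + 100 uM RO 20-1724.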

[9] = molecular target: Cytochrome P450 2D6 (Homo sapiens) (UniProt P10635); assay: qHTS Assay for Inhibitors and Substrates of Cytochrome P450 2D6 (AID 891; active = well fitted curve in the direction sought with a large enough effect; an effect the other way counts as inactive or inconclusive;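 also: luciferin methyl ether substrate demethylated by CYP2D6 with NADPH regeneration; % is scaled to controls: 0 for no effect and ±100 for the full control effect; nearly all actives have a fitted effect of over 60% in size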); conditions: recombinant CYP2D6, luciferin-ME EGE luminescence; series mostly up to 11.4 µM
Sequence of Cytochrome P450 2D6 (Homo sapiens) (P10635 whole entry, looked up): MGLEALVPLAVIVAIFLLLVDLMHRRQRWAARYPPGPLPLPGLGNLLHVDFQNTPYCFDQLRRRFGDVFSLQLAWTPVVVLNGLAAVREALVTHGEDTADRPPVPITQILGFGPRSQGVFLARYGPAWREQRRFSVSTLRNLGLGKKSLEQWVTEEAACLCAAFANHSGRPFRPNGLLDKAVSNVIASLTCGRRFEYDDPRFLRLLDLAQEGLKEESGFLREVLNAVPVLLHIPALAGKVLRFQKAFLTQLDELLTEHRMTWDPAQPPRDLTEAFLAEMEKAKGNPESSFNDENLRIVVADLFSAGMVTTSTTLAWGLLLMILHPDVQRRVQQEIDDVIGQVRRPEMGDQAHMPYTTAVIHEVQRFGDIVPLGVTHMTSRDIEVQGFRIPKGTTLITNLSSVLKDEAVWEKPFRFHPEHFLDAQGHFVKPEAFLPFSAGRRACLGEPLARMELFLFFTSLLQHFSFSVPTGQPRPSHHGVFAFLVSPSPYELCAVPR
Summary of the method: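 Human CYP2D6 (5 nM) with 30 uM Luciferin-ME EGE (at Km) in 100 mM KPO4, compound preincubated 10 min, then NADPH regeneration system for 60 min at room temperature. Luciferin read by luminescence; normalized to 1.43 uM quinidine.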

[10] = qHTS Assay for Identification of Small Molecule Agonists for Hypoxia Response Element Signaling Pathway (AID 914; active = well fitted activation curve with a large enough effect in the signal ratio, with a control signal flat, not every such curve was filed as active; the % refers to the signal ratio; also: % of control where 0% means no effect); conditions: ME-180 (cervical carcinoma) HRE-bla reporter, beta-lactamase ratio, CoCl2, 17 h; activation: stronger effect = higher value
Summary of the method: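 Reporter activity (beta-lactamase, CCF4 460nm/530nm ratio) in HRE-bla ME-180 cells is recorded after 17 h compound exposure with EC50 CoCl2 at 37 degrees Celsius. AC50 values come from titration data.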

[11] = molecular target: Cytochrome P450 2C19 (Homo sapiens) (UniProt P33261); assay: qHTS Assay for Inhibitors and Substrates of Cytochrome P450 2C19 (AID 899; active = well fitted curve in the direction sought with a large enough effect; an effect the other way counts as inactive or inconclusive; also: nearly all actives have a fitted effect of over 60% in size; also: potency is read from the fitted curve at half-maximal effect); conditions: recombinant CYP2C19, luciferin-H EGE luminescence; series mostly up to 11.4 µM
Sequence of Cytochrome P450 2C19 (Homo sapiens) (P33261 whole entry, looked up): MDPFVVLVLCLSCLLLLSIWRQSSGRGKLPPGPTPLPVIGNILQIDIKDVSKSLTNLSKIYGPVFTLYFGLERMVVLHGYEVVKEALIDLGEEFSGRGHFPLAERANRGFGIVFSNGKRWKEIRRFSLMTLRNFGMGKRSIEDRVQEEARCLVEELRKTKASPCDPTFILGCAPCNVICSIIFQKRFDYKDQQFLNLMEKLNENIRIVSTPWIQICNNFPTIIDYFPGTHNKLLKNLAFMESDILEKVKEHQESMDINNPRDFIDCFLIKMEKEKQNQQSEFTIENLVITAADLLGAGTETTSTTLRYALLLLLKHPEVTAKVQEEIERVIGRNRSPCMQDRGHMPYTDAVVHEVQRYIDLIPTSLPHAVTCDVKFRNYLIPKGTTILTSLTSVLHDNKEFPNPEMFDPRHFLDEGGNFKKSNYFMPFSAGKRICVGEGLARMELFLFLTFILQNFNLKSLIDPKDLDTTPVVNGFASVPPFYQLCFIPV
Summary of the method: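 Luminescent read-out of luciferin formed from Luciferin-H EGE (10uM, equal to KM). Enzyme 5nM in 50mM KPO4; compound added, 10 min at 37C, then NADPH regenerating system for 60 min at 37C. Full inhibition defined by 57uM ketoconazole.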

[12] = molecular target: Cytochrome P450 3A4 (Homo sapiens) (UniProt P08684); assay: qHTS Assay for Activators of Cytochrome P450 3A4 (AID 885; active = well fitted curve in the direction sought with a large enough effect; an effect the other way counts as inactive or inconclusive; also: nearly all actives have a fitted effect of over 65% in size); conditions: recombinant CYP3A4, Luciferin-PPXE luminescence, 60 min; series mostly up to 11.4 µM
Sequence of Cytochrome P450 3A4 (Homo sapiens) (P08684 whole entry, looked up): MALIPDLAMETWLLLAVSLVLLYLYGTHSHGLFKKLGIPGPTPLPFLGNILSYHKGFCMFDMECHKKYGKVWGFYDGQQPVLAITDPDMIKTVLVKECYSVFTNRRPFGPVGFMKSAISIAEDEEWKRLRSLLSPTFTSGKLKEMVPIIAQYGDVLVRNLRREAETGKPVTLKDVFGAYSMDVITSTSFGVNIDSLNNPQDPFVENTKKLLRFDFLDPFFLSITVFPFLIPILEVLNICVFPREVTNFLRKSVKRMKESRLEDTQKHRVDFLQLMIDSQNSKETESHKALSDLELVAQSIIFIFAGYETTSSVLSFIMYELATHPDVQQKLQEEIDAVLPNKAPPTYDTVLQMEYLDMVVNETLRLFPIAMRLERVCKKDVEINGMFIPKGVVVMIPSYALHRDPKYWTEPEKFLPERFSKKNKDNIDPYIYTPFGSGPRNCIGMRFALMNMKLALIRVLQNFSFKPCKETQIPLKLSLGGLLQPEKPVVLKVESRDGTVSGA
Summary of the method: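 20nM CYP3A4 + 25uM Luciferin-PPXE (=KM), 200mM KPO4; cpd 10 min RT; NADPH regen, 60 min RT; stop w/ detection buffer, 20 min; luminescence. Normalized to 57 uM ketoconazole.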

## CN(C)c1ncnc2c1ncn2CCn1cnc2c(N(C)C)ncnc21
[1]
  Potency: > 11.4 µM
[2]
  activity change, negative = inhibition: 7.13%
[3]
  activity change, negative = inhibition: 7.13%
[4]
  activity, negative = inhibition: 11.6%
[5]
  Potency: > 46 µM
[6]
  Potency: > 9.22 µM
[7]
  Potency: inactive
[8]
  Potency: inactive
[9]
  Potency: inactive

## NS(=O)(=O)c1ccc(NC(=O)Nc2ccccc2F)cc1
[1]
  Potency: > 11.4 µM
[2]
  activity change, negative = inhibition: -3.3%
[3]
  activity change, negative = inhibition: 20.2%
[4]
  activity, negative = inhibition: 2.14%
[5]
  Potency: > 46 µM
[6]
  Potency: > 9.22 µM
[7]
  Potency: inactive
[8]
  Potency: inactive
[10]
  activation: 3.83%

## NS(=O)(=O)c1nc(S(=O)(=O)O)c2[nH]cnc2n1
[1]
  Potency: > 11.4 µM
[2]
  activity change, negative = inhibition: 7.59%
[3]
  activity change, negative = inhibition: 2.24%
[4]
  activity, negative = inhibition: 2.49%
[5]
  Potency: > 46 µM
[6]
  Potency: > 9.22 µM
[7]
  Potency: inactive
[8]
  Potency: inactive
[11]
  Potency: inactive

## Cn1c(=O)c2[nH]c(CCNC(=O)c3ccccc3)nc2n(C)c1=O
[1]
  Potency: > 11.4 µM
[2]
  activity change, negative = inhibition: 5.92%
[3]
  activity change, negative = inhibition: 10.4%
[4]
  activity, negative = inhibition: 3.06%
[5]
  Potency: > 46 µM
[6]
  Potency: > 9.22 µM
[7]
  Potency: inactive
[8]
  Potency: inactive
[10]
  activation: 8.28%

## CN1CCN(CN2C(=O)C3C4C=CC(C3C2=O)C2C3C(=O)N(CN5CCN(C)CC5)C(=O)C3C42)CC1 (configuration not stated)
[1]
  Potency: > 11.4 µM
[2]
  activity change, negative = inhibition: 4.11%
[3]
  activity change, negative = inhibition: 4.36%
[4]
  activity, negative = inhibition: 11%
[5]
  Potency: > 46 µM
[6]
  Potency: > 9.22 µM
[7]
  Potency: inactive
[8]
  Potency: inactive
[9]
  Potency: inactive

## CC(=O)CC(=O)Nc1ccc2ccccc2c1
[1]
  Potency: > 11.4 µM
[2]
  activity change, negative = inhibition: 6.48%
[3]
  activity change, negative = inhibition: 11.8%
[4]
  activity, negative = inhibition: 6.17%
[5]
  Potency: > 46 µM
[6]
  Potency: > 9.22 µM
[7]
  Potency: inactive
[8]
  Potency: inactive
[11]
  Potency: inactive

## CC(C)CNc1nc2ncnc(N)c2[nH]1
[1]
  Potency: > 11.4 µM
[2]
  activity change, negative = inhibition: 5.51%
[3]
  activity change, negative = inhibition: 1.95%
[4]
  activity, negative = inhibition: -10.8%
[5]
  Potency: > 46 µM
[6]
  Potency: > 9.22 µM
[7]
  Potency: inactive
[8]
  Potency: inactive
[10]
  activation: 10.3%

## c1ccc(-c2cc(-c3cc(-c4ccccn4)[nH]n3)n[nH]2)nc1
[1]
  Potency: > 11.4 µM
[2]
  activity change, negative = inhibition: 4.94%
[3]
  activity change, negative = inhibition: 1.51%
[4]
  activity, negative = inhibition: -2.75%
[5]
  Potency: > 46 µM
[6]
  Potency: > 9.22 µM
[7]
  Potency: inactive
[8]
  Potency: inactive
[10]
  activation: 3.17%

## O=C(O)[C@@H](Br)[C@@H](Br)c1ccccc1[N+](=O)[O-]
[1]
  Potency: > 11.4 µM
[2]
  activity change, negative = inhibition: 3.89%
[3]
  activity change, negative = inhibition: 10.2%
[4]
  activity, negative = inhibition: -0.793%
[5]
  Potency: > 46 µM
[6]
  Potency: > 9.22 µM
[7]
  Potency: inactive
[8]
  Potency: inactive
[10]
  activation: 6.66%

## Cc1cc(=O)oc2cc(O)c(CN(C)CC(=O)O)cc12
[1]
  Potency: > 11.4 µM
[2]
  activity change, negative = inhibition: 8.78%
[3]
  activity change, negative = inhibition: 10.9%
[4]
  activity, negative = inhibition: -5.54%
[5]
  Potency: > 46 µM
[6]
  Potency: > 9.22 µM
[7]
  Potency: inactive
[8]
  Potency: inactive
[11]
  Potency: inactive
[10]
  activation: 2.1%

## N#C/C(=C(\O)C(=O)O)c1ccc(-c2cccc3ccccc23)cc1
[1]
  Potency: > 11.4 µM
[2]
  activity change, negative = inhibition: -3.67%
[3]
  activity change, negative = inhibition: 4.07%
[4]
  activity, negative = inhibition: 3.75%
[5]
  Potency: > 46 µM
[6]
  Potency: > 9.22 µM
[7]
  Potency: inactive
[8]
  Potency: inactive
[11]
  Potency: inactive

## O=C(O)CC[C@@H](C(=O)O)N1C(=O)[C@@H]2[C@@H]3CC[C@H](C3)[C@@H]2C1=O
[1]
  Potency: > 11.4 µM
[2]
  activity change, negative = inhibition: 11.4%
[3]
  activity change, negative = inhibition: 3.45%
[4]
  activity, negative = inhibition: -17%
[5]
  Potency: > 46 µM
[6]
  Potency: > 9.22 µM
[7]
  Potency: inactive
[8]
  Potency: inactive
[11]
  Potency: inactive

## CC(C)=C[C@H]1[C@@H](C(=O)Oc2ccccc2C(C)C)C1(C)C
[1]
  Potency: > 11.4 µM
[2]
  activity change, negative = inhibition: 9.15%
[3]
  activity change, negative = inhibition: 3.56%
[4]
  activity, negative = inhibition: 6.13%
[5]
  Potency: > 46 µM
[6]
  Potency: > 9.22 µM
[7]
  Potency: inactive
[8]
  Potency: inactive
[11]
  Potency: 1.26 µM (active)

## CCN1CCC(O)([C@H](C(=O)O)c2ccccc2)CC1
[1]
  Potency: > 11.4 µM
[2]
  activity change, negative = inhibition: -5.97%
[3]
  activity change, negative = inhibition: 16.2%
[4]
  activity, negative = inhibition: 16.9%
[5]
  Potency: > 46 µM
[6]
  Potency: > 9.22 µM
[7]
  Potency: inactive
[8]
  Potency: inactive
[10]
  activation: -12.7%

## CC(=O)/C(=C\c1ccccc1F)C(=O)c1ccccc1
[1]
  Potency: > 11.4 µM
[2]
  activity change, negative = inhibition: -4.86%
[3]
  activity change, negative = inhibition: 2.06%
[4]
  activity, negative = inhibition: -1.38%
[5]
  Potency: > 46 µM
[6]
  Potency: > 9.22 µM
[7]
  Potency: inactive
[8]
  Potency: inactive
[12]
  Potency: inactive
[11]
  Potency: 2 µM (active)
